Screening data as filed in PubChem.
A549 viability: counter-screen for Nrf2 inhibitors: cytotoxicity in A549 cells; A549 ARE-Fluc cells, CellTiter-Fluor viability, 18-24 h; Potency, µM (highest dose often 46 µM), hits mostly inhibitors; 0.16% of 390,000 active; AID 504648
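A549 ARE-Fluc cells in 5% FBS OPTI-MEM, 5000 cells/well, rested 2 h then exposed to compounds in concentration-response for 18-24 h at 37 °C. Viability by CellTiter-Fluor fluorescence (Ex 405/Em 525) after 30 min; luciferase luminescence (BugLite, 15 min, RT) read afterwards.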
HepG2 tox: counter-screen for TGF-b inhibitors: cytotoxicity in HepG2 cells; Potency, µM (series often up to 46.1 µM), usual class: cytotoxic; 0.76% of 410,000 active; HepG2 CAGA-GFP viability, ATP luminescence, 18 h
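HepG2 CAGA-GFP cells (1000/well, DMEM with 1% FBS) received compound, then TGF-beta at 500 pg/mL final, and were incubated 18 hours at 37 degrees C. Viability was read by CellTiter-Glo luminescence. Media-only wells were set as complete cell-killing and DMSO as no toxicity.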
ATXN viability: reduces viability in counter-screen for ATXN expression inhibitors; 0.49% of 400,000 active; S2 cells (HEK-293 line with an ATXN2-luciferase reporter) viability, CellTiter-Fluor protease fluorescence, 24 h; Potency, µM (titrated, usually from 56.7 µM), usual class: cytotoxic; further: nearly all actives have a fitted effect of over 40% in size
ATXN2 expr inh: reduces ATXN2 reporter expression in HEK-293 cells; HEK-293 ATXN2-luciferase reporter, luminescence, 24 h; Potency, µM (series often up to 57 µM), usual class: inhibitors; AID 1745845; 0.72% of 360,000 active; further: nearly all actives have a fitted effect of over 55% in size
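ATXN2-luciferase reporter cells (luciferase flanked by upstream and downstream ATXN2 gene portions) were treated 24 h at 37 °C with compounds at up to 57 uM. SteadyGlo luminescence gave expression; GF-AFC fluorescence gave viability.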
TGFb inhibitor: inhibitors of TGF-b signaling | 1.2% of 410,000 active | AID 588855 | Potency, µM (titrated, usually from 46.1 µM), hits mostly inhibitors | HepG2 CAGA-GFP TGF-b/SMAD3 reporter, GFP fluorescence, 18 h; TGF-beta stimulated, 500 pg/mL final; further: nearly all actives have a fitted effect of over 65% in size
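Read-out: total well GFP (ex488/em500-530) summed from mean per-cell fluorescence. Cells: HEPG2 CAGA-GFP, 1% FBS DMEM, 18 h at 37 degrees C with 500 pg/mL final TGF-beta. Unstimulated wells served as the full-inhibition control; stimulated DMSO wells = 0%.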
Nrf2 inh: blocks Nrf2 signaling | Potency, µM (series often up to 46 µM), actives largely listed as inhibitors | 2.1% of 360,000 active | A549 ARE-Fluc reporter, luciferase luminescence, 18-24 h; further: nearly all actives have a fitted effect of over 60% in size
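Nrf2 activity is the BugLite luminescence, read 15 min after reagent at room temperature, following CellTiter-Fluor cytotoxicity readout (30 min, 37C). Compound titrations were applied for 18-24 h to 5000 A549 ARE_Fluc cells/well in 5% FBS OPTI-MEM.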
Each line names hits and unclear results; the compound was inactive in the other large screens; ! = not active in a repeat. Compounds with a hit are over-represented: about 3.8% of the library has one in this group of screens. The call rests on the fitted dose curve; in most records, active means well fitted curve in the direction sought with a large enough effect; inconclusive means small, poorly fitted or top-dose-only effect, or another doubt; inactive means no such curve, though single readings can be large; an effect the other way counts as inactive or inconclusive.

O=C(NCCNc1ccc([N+](=O)[O-])cc1C(F)(F)F)c1ccc(F)cc1	A549 viability inconclusive, Nrf2 inh 21µM
Cc1cccc(C(=O)N[C@H](C(=O)Nc2ncc(C)s2)C(C)C)c1	ATXN2 expr inh 8.44µM, TGFb inhibitor 11.2µM, Nrf2 inh inconclusive
Cc1ccc(NC(=O)C(C)OC(=O)COc2cccc(C(F)(F)F)c2)cc1 (stereo unspecified)	none (no result: ATXN2 expr inh)
C/C(=N\N=C(N)N)c1ccc(Cl)cc1Cl	ATXN2 expr inh inconclusive, TGFb inhibitor inconclusive
Clc1ccc(CON/C=N/c2ncnc3sccc23)cc1	Nrf2 inh 20.6µM
CCOC(=O)CC(NC(=O)Cn1nnc(-c2ccccc2F)n1)c1ccccc1Cl (stereo unspecified)	ATXN viability inconclusive, Nrf2 inh inconclusive
CC1CCN(Cc2cc(=O)oc3ccc4ccccc4c23)CC1	none
C/C(Cl)=C\Cn1c(O)c(N=NC(N)=S)c2ccccc21	ATXN2 expr inh 24µM, TGFb inhibitor inconclusive, Nrf2 inh inconclusive (no result: ATXN viability)
COc1ccc(NC(=O)c2ccc(COc3ccccc3Br)o2)cc1OC	Nrf2 inh 23.1µM
Cc1cccc(NC(=O)Cn2c(=O)c3cccn3c3ccccc32)c1C	Nrf2 inh 23.1µM (no result: ATXN viability, ATXN2 expr inh)
COc1cc(OC)c(-c2cc(C(=O)NCc3ccc(F)cc3)c3c(-c4ccccc4)[nH]nc3n2)cc1OC	A549 viability inconclusive, HepG2 tox 11µM, ATXN2 expr inh inconclusive, TGFb inhibitor inconclusive (no result: ATXN viability, Nrf2 inh)
Cc1ccc(NC(=O)CNc2cccc(S(=O)(=O)N3CCCC3)c2)cc1F	TGFb inhibitor inconclusive, Nrf2 inh inconclusive
CCOCCCn1c(=S)[nH]c2cc(C(=O)NC3CCCC(C)C3C)ccc2c1=O (stereo unspecified)	none
CCc1ccc(-c2cc(C)no2)cc1S(=O)(=O)N1CCOc2ccc(C)cc21	TGFb inhibitor inconclusive, Nrf2 inh 13µM
Cc1cc(C(=O)N/N=C/c2ccc([N+](=O)[O-])s2)c2ccccc2n1	A549 viability inconclusive, ATXN viability inconclusive, ATXN2 expr inh inconclusive, TGFb inhibitor 10µM, Nrf2 inh inconclusive
COc1ccccc1-c1nc(SCC(=O)Nc2ccc(C)c(C)c2)n[nH]1	ATXN2 expr inh inconclusive, TGFb inhibitor inconclusive, Nrf2 inh inconclusive
Cc1cc(Br)ccc1NC(=O)CNC(=O)Cn1ncc(Cl)c(Cl)c1=O	ATXN viability 3.36µM, ATXN2 expr inh 4.74µM
CCOC(=O)c1ccccc1NC(=O)N(C)CCc1c(C)nn(CC)c1C	ATXN viability inconclusive (no result: Nrf2 inh)
Cc1ccc(Cl)cc1NC(=O)COC(=O)C12CC3CC(CC(C3)C1)C2	none
O=[N+]([O-])c1cc(S(=O)(=O)NCCN2CCOCC2)ccc1Cl	none
CCc1ccc(C2=NNC(=Nc3cccc(S(=O)(=O)N(C)C)c3)SC2)cc1	A549 viability inconclusive, ATXN viability inconclusive, ATXN2 expr inh inconclusive, TGFb inhibitor 13µM, Nrf2 inh inconclusive
O=C(CN1C(=O)CCc2cc(S(=O)(=O)N3CCOCC3)ccc21)Nc1cccc(Cl)c1	none (no result: Nrf2 inh)
COc1ccc(/C=C2\SC(=O)N=C2N)cc1OC	none (no result: ATXN2 expr inh)
O=C(NC1CCCc2c1cnn2-c1ccccc1F)c1ccccn1 (stereo unspecified)	Nrf2 inh inconclusive (no result: ATXN2 expr inh)
O=C1/C(=C/c2ccccc2F)SC(=S)N1CC(=O)N1CCCCC1c1cccnc1 (stereo unspecified)	HepG2 tox 12.6µM, ATXN viability inconclusive, TGFb inhibitor inconclusive (no result: ATXN2 expr inh)
CCN(CC)CCCNC1=C(Cl)C(=O)c2ccccc2C1=O	A549 viability inconclusive, HepG2 tox 3.2µM, ATXN viability 24µM, ATXN2 expr inh inconclusive, TGFb inhibitor 4.5µM, Nrf2 inh inconclusive
COc1ccc(NC(=O)c2cccc(N3C(=O)C4C5C=CC(C6CC56)C4C3=O)c2)c(OC)c1 (stereo unspecified)	ATXN viability inconclusive, Nrf2 inh inconclusive
CCCCN(C)S(=O)(=O)c1ccc(C(=O)Nc2nnc(-c3ccco3)o2)cc1	ATXN2 expr inh inconclusive, Nrf2 inh inconclusive
Cc1ccc(S(=O)(=O)CCC(=O)Nc2nc(-c3ccccn3)cs2)cc1	Nrf2 inh 21µM
COc1ccc(-c2ccc(=O)n(CC(=O)Nc3ccc(N(C)C)cc3)n2)cc1	none (no result: Nrf2 inh)
CC(=O)N1c2ccc(S(=O)(=O)NCCC(=O)Nc3ccc(Br)c(C)c3)cc2CC1C (stereo unspecified)	ATXN viability inconclusive, TGFb inhibitor 11.2µM, Nrf2 inh inconclusive
O=C(O)c1ccccc1NCc1ccco1	none (no result: ATXN2 expr inh)
CCOC(=O)C1=C(Cc2ccc(F)cc2)C(=O)c2ccccc2C1=O	A549 viability 16.4µM, ATXN viability inconclusive, ATXN2 expr inh inconclusive (no result: Nrf2 inh)
CCN(CC)CCn1nc(C)nc1-c1ccccc1O	none
CC1CCc2cc(F)cc3c2N1C(=O)C(C(=O)Nc1cnccn1)C3=O (stereo unspecified)	none (no result: ATXN viability, ATXN2 expr inh)
Oc1ccc(C[C@@H](CN2CCCC2CN2C(=S)NC[C@@H]2Cc2ccccc2)N2C[C@H](Cc3ccccc3)N(CC3CCCCCC3)C2=S)cc1 (stereo partly specified)	none (no result: A549 viability, HepG2 tox, TGFb inhibitor, Nrf2 inh)
CC(=O)N1c2ccc(S(=O)(=O)NCC3CCC(C(=O)N4CC(C)CC(C)C4)CC3)cc2CC1C (stereo unspecified)	TGFb inhibitor inconclusive, Nrf2 inh 16.4µM (no result: ATXN2 expr inh)
COc1ccc(C(O)C(CN2CCOCC2)c2ccccc2)cc1F (stereo unspecified)	none
O=C(NN=C1CCCCCCC1)c1ccc2ccccc2n1	Nrf2 inh inconclusive
COc1ccc(CCNC(=O)c2ccc(CS(=O)(=O)c3ccc(C)cc3)o2)cc1OC	TGFb inhibitor inconclusive, Nrf2 inh 20.6µM
Cc1cc(C)c(S(=O)(=O)Nc2ccc3c(c2)CCC3)c(C)c1	A549 viability inconclusive, ATXN2 expr inh inconclusive, TGFb inhibitor 18µM, Nrf2 inh inconclusive
O=C1CCC(C(=O)OCC(=O)c2ccccc2)N1 (stereo unspecified)	TGFb inhibitor inconclusive
CN(C)CCCNc1c2ccccc2nc2ccccc12	A549 viability 8.2µM, ATXN viability inconclusive, ATXN2 expr inh inconclusive, TGFb inhibitor inconclusive, Nrf2 inh 8.2µM
COc1ccccc1CNc1ccc(-c2nc(C)no2)cc1[N+](=O)[O-]	ATXN viability inconclusive
CS(=O)(=O)c1ccc2nc(NC(=O)CCS(=O)(=O)c3ccccc3)sc2c1	HepG2 tox 7.1µM, ATXN viability 32µM, ATXN2 expr inh inconclusive, TGFb inhibitor inconclusive, Nrf2 inh inconclusive
COC(=O)c1cccc(NC2CC(=O)N(c3ccc(OC)c(OC)c3)C2=O)c1 (stereo unspecified)	HepG2 tox 5µM
CCSC(C)CC1C/C(=N/O)c2c(CC)noc2C1 (stereo unspecified)	Nrf2 inh 23µM
COc1ccc(/C=N\NC(=O)c2ccc([N+](=O)[O-])cc2)cc1COc1c(F)c(F)cc(F)c1F	TGFb inhibitor 0.35µM, Nrf2 inh inconclusive
CC1C(=O)N2CCCc3cc(S(=O)(=O)NCc4ccccc4Cl)cc1c32 (stereo unspecified)	none
COc1ccc(CC(N)c2csc(NC(=O)C(c3ccccc3)c3ccccc3)n2)cc1 (stereo unspecified)	HepG2 tox 11µM, ATXN viability inconclusive, ATXN2 expr inh inconclusive, TGFb inhibitor inconclusive (no result: A549 viability, Nrf2 inh)
COc1ccc(-n2c(=O)[nH]c3cc(C(=O)NCCc4ccccc4)ccc3c2=O)cc1OC	Nrf2 inh 13µM!
